In all, about 25,000 sequences were measured (“ln(normalized median fluorescence intensity)”: median about 9.3, highest 2% from about 10 on). The entries come from a sample that favours the highest values as a whole.
tested on: PF3D7_0420300 AP2 domain 1 (GST-tagged); assay: gcPBM binding intensity (ln(normalized median fluorescence intensity)); higher = stronger DNA binding
Summary of the method: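 DNA-binding domains from P. falciparum, fused to GST and produced in E. coli, were put on an Agilent 4 × 180k double-stranded probe array for 1 h in 1× PBS holding 1% milk, 0.2 mg/ml BSA, 0.5% salmon testes DNA and 0.03% Triton X-100. Probes were primer-extended, 36 bp long and drawn from intergenic genomic regions, with negative controls included. After Alexa488 anti-GST antibody detection and a 488 nm scan, binding intensity was set as the highest Masliner-normalised natural-log median intensity across replicate spots of either probe orientation.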

Row | Sequence | gcPBM binding intensity (ln)
1 | TGATGATATAAAAACACACACATATAATATAATACT [CACACA_site1208] | 10
2 | CTAAAATACGGACACACACACACATATATATATATA [CACACA_site6138] | 10.2
3 | TATATATATATATACACACACACCCTAAAAATATAT [CACACA_site1611] | 9.97
4 | AAAAAAAAAAAAAACACACACACACGCATAAATATA [CACACA_site6217] | 10.1
5 | TATAAGCTTTCAATGTGTACATATTATTTTATTATT [XGTACX_site3988] | 9.44
6 | AATGGAAAAATAGGCACACACACATAAATACAGATA [CACACA_site4844] | 10.3
7 | ATATATAAAATTATATGTACATATATCTATTTATAA [XGTACX_site3713] | 9.04
8 | AAACAAATAGACACTTGTACGTAAGTAAATAATTAA [XGTACX_site6157] | 9.43
9 | AACACATACAAACACACACACAAAAAAAAAAAAAAA [CACACA_site393] | 9.78
10 | TCCTACATATAAAAATGTACCCATTGTTTTTTTTTT [XGTACX_site7205] | 9.11
11 | CAAACCCACCAACACACACACACAAAAATGATTAAA [CACACA_site2432] | 9.82
12 | AGTATAAATAAATCATAAACATATATATATATATAT [GTGCAC_negctrl_site356] | 9.2
13 | TACACAAAAATAAACACACACACATATATATATATA [CACACA_site1000] | 9.78
14 | TATTTATTTTTTTTTGTGCACTTAATATAATCTTAC | 9.24
15 | TATAAACATTATAAATGTACAAATATATATATATAT [XGTACX_site3218] | 9.28
16 | TACAGACTAAAATACACACACACACGCACATATATA [CACACA_site7875] | 10.2
17 | AGCTCTTGTCATTTTGCACACACACCGGTATAGGTT [CACACA_site5654] | 10.1
18 | AAAAAAAAAAAAAACACACACATACAGACAAAAATG [CACACA_site83] | 10.1
19 | AAAATTAAAATATATACACACATATATATATTAAAT [CACACA_site4419] | 9.57
20 | ATATTTTATATGTTCACACATACATAAACATATTTT [CACACA_site4948] | 9.34
21 | TACACCCATAGACACACACACACGCATAAAAAAAAA [CACACA_site8428] | 9.93
22 | TATAATATATATGTAACACACAAAAGTTATATACTT [CACACA_site2868] | 9.37
23 | CCCACAGACGGACACACACACATATATATATATATA [CACACA_site4351] | 9.81

Row | Sequence | gcPBM binding intensity (ln)
24 | TTATTTTTTCAAGAATGTACTTACGAATTGTCGTAT [XGTACX_site1363] | 8.78
25 | AATAATAGAAGCACCCACCCACCACCACCCACACAT [CACACA_negctrl_site1033] | 11.1
26 | AAGAATCATATTTAAACACACATACAGATATATATA [CACACA_site5787] | 9.51
27 | CCTAAATAAATGGACACACACATATATATATATATA [CACACA_site1439] | 9.49
28 | AACTTGTATTTATACACACACACACTAGCTTTTTTT [CACACA_site5132] | 10.2
29 | CCTTTATTAAATAAATGTACATATTTTTGTGTTCTT [XGTACX_site2052] | 9.4
30 | TGAGAGTTCTCATATGCACACAAAAAACTTTCATTT [CACACA_site7898] | 9.28
31 | TATATATATATACCAACACACATACAGATATATATA [CACACA_site5060] | 9.7
32 | TTTTTATTATAAGGTCGTACAATTGTAATTATTGTA [XGTACX_site1413] | 9.23
33 | CCTATAAATGCATTCACACATATATATTTATATTAT [CACACA_site6086] | 9.26
34 | ATTAAATATATTTTGCGTACACAAAAAAATACGTTC [XGTACX_site3862] | 9.15
35 | TACACGCATAAACACACACACACACCCATATATATA [CACACA_site8114] | 10.4
36 | TAAAAATATATATGATTGCACTTAGGACAATATATA | 9.14
37 | ATAATATGAAAACACACACACACACCCAAAAAAAAA [CACACA_site2011] | 10.2
38 | TATATACGCATGCGCACACACAAGTGGGAAATTTGG [CACACA_site1785] | 9.52
39 | AAAGTTTTAAGAAAATGTACATAAGTATACATATAT [XGTACX_site1293] | 9.18
40 | AAAAAAAAAAGAAACACACACATATATATATAGAAT [CACACA_site1777] | 10.1
41 | TTTATAACATTTAAGAGTACAAAAAAATAAATAAAT [XGTACX_site1264] | 9.37
42 | CATAATATGACATACACACACAAAAAAAAAAAAATA [CACACA_site1285] | 9.91
43 | TAATTTTTAATTGTAGCATGCAGTATTTTTAAATAT [TGCATGCA_site140] | 8.97
44 | AAAATTAAAAATAACACACACATATTTATATTTATA [CACACA_site7329] | 9.75
45 | TATAAAAAATATAATTGTACATAAAGGTTAAAATGT [XGTACX_site6138] | 9.47
46 | AAAAAAATACAAATATGTACACATATATATTTAAAA [XGTACX_site4729] | 9

Row | Sequence | gcPBM binding intensity (ln)
47 | CAAAAAATGAAACACACACACACACCCATAAATAAA [CACACA_site1231] | 10.1
48 | CACGCATACAGACACACACACACACGGATATAAATA [CACACA_site6445] | 10.3
49 | CCCATTTTGACAAAAAGTACAAGTTCAGGTTTTATA [XGTACX_site1532] | 9.22
50 | AACATACATAAACACACACACACACCCACAGAGACA [CACACA_site4430] | 10.4
51 | AAAAAGAAAAAACTTACACACATATATACAGACATG [CACACA_site550] | 9.93
52 | ATATATATTTATATATGTACATATTTTTGTGTATTT [XGTACX_site1183] | 9.55
53 | CACATACAGACATACACACATACACATATACGCATA [CACACA_site1745] | 9.86
54 | AAATATAAAAAATATACACACATATATAATATATAT [CACACA_site2963] | 9.55
55 | GCCAAAAGGATATGCACACACACACCCATATATATA [CACACA_site2198] | 10.2
56 | TATACATATACATATACACACACACCCATAAATAAA [CACACA_site8372] | 9.99
57 | TATTTTAATTATAAATTTAAAAAAAAAAAGAAAAAA [CACACA_negctrl_site1674] | 9.01
58 | AGAAGCATACATCAAGCACACACACCCACACCCACA [CACACA_site8014] | 9.99
59 | ATATATAACTTTTCTTAACACACAAAAAACAAAAAT [CACACA_site8748] | 9.56
60 | ATTCATTTTATTTTTTCACACACACCGATATATATA [CACACA_site9097] | 10
61 | GATACCTATAGACACACACACATACCTATATACATA [CACACA_site7586] | 10.1
62 | TAAAAATATAGGTATACACACATATAAATATAAATA [CACACA_site7785] | 9.64
63 | TATACACCCAGACACACACACACACCCAAAAAAAAA [CACACA_site497] | 10
64 | TAATAATACCCAAGCACACACACACCCATATATATA [CACACA_site4831] | 10
65 | CATATATATTTGTTCACACACACACCCAAAAAAAAA [CACACA_site2476] | 9.99
66 | ATAACTTGTATATATACACACACACCCTTTCTTTTT [CACACA_site8600] | 10.1
67 | AATAGAACTATTACACGTACAGAACATGAATTAGTT [XGTACX_site7518] | 9.36
68 | AATACACGCAGACACACACACACACGCACATATATA [CACACA_site6447] | 10.3
69 | ATATATATATATGTATGTACATATTTTTTTTAACAC [XGTACX_site8475] | 9.24

Row | Sequence | gcPBM binding intensity (ln)
70 | ATATTTTTTTTTTTCACACACATTTAGATTGTATTA [CACACA_site3137] | 9.86
71 | ATAAAACAAAGACACACACACATACACAAAAAAAAA [CACACA_site7752] | 10.2
72 | AAACATAAGAGACACACACACATATATAAATAAATA [CACACA_site7674] | 10.2
73 | TATACATACCCACCCACACACAAAAAAAAAAAAAAA [CACACA_site4632] | 9.68
74 | TATATTTAGTAAAAAGGTACCATTCTTATTTATATT [CACACA_negctrl_site1165] | 9.13
75 | TTTTGTTTTTGTAGAGTGCATAAAGAAGATATGTAT | 9.1
76 | CAAAAATAAATATAAACACACAATAAATAAATAAAT [CACACA_site891] | 9.91
77 | AGTGTATTAAATTTTGAACACACAAAATAAAACATA [CACACA_site8483] | 9.43
78 | TATACACATAGACACACACACAAAAAAAAAAAAAAA [CACACA_site6338] | 9.73
79 | TATATATATAATATTGCACACAAAATTAAAAGTAAA [CACACA_site7889] | 9.47
80 | TATAAATAAAGACACACACACACACCGTATAATTAC [CACACA_site7829] | 10.2
81 | TACACAAGCAGACACACACACATATATATATATATA [CACACA_site1270] | 9.72
82 | CACCCCCACAGACACACACACACACCCATATATATA [CACACA_site364] | 10.3
83 | CACACGCACGGACACACACACATATAAAATCTATAT [CACACA_site6428] | 9.91
84 | CACATACAGATATATACACACAAATATAAATACACA [CACACA_site6512] | 9.98
85 | AATATATAGCTAAAAACACACAAATATATACGCATA [CACACA_site3608] | 9.69
86 | TACACGCATGGACACACACACACACCCATATATATA [CACACA_site4522] | 10.2
87 | TCATTCATATGTTACACACACACACCCACATAAAAA [CACACA_site3245] | 10.1
88 | ATAATTACAAAATAAACACACATATAGATTTATATG [CACACA_site6343] | 9.6
89 | TATATATATATAAACGCATGTAATTTATACACACAT [TGCATGCA_site946] | 9.41

— the supplement of paper PMC11417369
